Measurements from publication PMC4336329 (PLoS ONE, 2015).
Out of some 310,000 compounds screened, about 14,000 (4.5%) showed an effect of 50% or more. The effect is printed as a negative number. This is one part of a sample in which strong results are shown more often than they occur.

Each compound was assayed against human ether-à-go-go-related gene (hERG) potassium channel (human, UniProt Q12809) (assay: primary screen, population patch clamp on CHO cells stably expressing hERG; higher = less effect of the substance).
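Also: peak tail current of the secondary pulse compared with the same well before compound.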

Sequence of human ether-à-go-go-related gene (hERG) potassium channel (Q12809 whole entry, looked up): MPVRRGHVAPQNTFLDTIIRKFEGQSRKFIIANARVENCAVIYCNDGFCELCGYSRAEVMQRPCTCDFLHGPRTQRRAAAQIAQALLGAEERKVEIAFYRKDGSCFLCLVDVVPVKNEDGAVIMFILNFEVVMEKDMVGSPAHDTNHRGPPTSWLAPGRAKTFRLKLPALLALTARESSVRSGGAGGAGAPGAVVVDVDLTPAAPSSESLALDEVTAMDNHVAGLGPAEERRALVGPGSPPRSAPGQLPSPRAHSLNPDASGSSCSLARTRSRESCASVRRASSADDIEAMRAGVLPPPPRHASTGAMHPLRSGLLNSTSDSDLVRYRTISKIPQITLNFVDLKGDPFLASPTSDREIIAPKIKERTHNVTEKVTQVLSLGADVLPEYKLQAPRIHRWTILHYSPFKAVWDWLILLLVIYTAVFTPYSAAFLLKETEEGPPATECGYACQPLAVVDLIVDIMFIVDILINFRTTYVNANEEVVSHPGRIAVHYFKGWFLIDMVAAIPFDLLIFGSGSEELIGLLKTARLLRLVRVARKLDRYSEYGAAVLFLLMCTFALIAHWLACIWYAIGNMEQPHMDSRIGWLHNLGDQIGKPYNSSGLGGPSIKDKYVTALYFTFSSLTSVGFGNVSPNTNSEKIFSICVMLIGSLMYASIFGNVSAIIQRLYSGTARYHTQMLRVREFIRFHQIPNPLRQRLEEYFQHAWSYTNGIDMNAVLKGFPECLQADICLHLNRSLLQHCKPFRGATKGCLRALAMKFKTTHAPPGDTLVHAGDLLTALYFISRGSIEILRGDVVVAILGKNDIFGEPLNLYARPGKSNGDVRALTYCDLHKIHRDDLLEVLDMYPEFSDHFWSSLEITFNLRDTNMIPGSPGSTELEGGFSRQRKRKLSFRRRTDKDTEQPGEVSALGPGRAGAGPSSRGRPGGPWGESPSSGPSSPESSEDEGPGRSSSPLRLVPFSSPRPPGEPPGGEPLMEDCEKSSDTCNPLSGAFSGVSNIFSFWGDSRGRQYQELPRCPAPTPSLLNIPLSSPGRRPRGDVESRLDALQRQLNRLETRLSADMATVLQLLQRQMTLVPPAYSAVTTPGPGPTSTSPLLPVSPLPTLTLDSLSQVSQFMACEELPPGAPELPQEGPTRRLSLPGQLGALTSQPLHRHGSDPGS

| SMILES | hERG current change (%, negative = inhibition) at 10uM [%] |
| --- | --- |
| NC(=O)C1CCN(C(=O)COc2ccc3c(c2)oc(=O)c2ccccc23)CC1 | 3.62 |
| CCN(CC)CCCNC(=O)CSc1nc2c(c(C(F)(F)F)n1)CCc1ccccc1-2 | -52.2 |
| COc1ccccc1C(=O)NCCC(=O)NCC(c1ccco1)N1CCCC1 (centres unmarked) | 13.7 |
| COc1cc(OC)cc(C(=O)/C=C2\Sc3ccccc3N2C)c1 | 9.82 |
| CCOC(=O)c1sc2nc(SCC#N)n(CC3CCCO3)c(=O)c2c1C (centres unmarked) | -13.5 |
| NC(=O)COC(=O)c1ccccc1SCC(=O)NC1CCCCCCC1 | 12 |
| CCC1CCc2sc(C(=O)NCC(c3ccccc3OC)N3CCCC3)cc2C1 (centres unmarked) | -63.6 |
| COc1ccc(S(=O)(=O)N2CCN(CC(=O)Nc3cc(OC)cc(OC)c3)CC2)cc1 | -0.404 |
| O=C(CSCc1ccccc1)Nc1ccc2c(c1)OCO2 | 7.4 |
| O=c1oc2ccccc2cc1-c1cn2ccccc2n1 | 11.9 |
| c1ccc2c(c1)[nH]c1c(N3CCCC3)ncnc12 | -15.2 |
| CNS(=O)(=O)c1cc(OC)ccc1OC | 13.2 |
| Brc1ccc(-n2cccc2/C=N/n2cnnc2)cc1 | -25.1 |
| CCOC(=O)N1CCN(S(=O)(=O)c2ccc(C(=O)N(CCN(C)C)c3nc4ccc(Cl)cc4s3)cc2)CC1.Cl | -28.5 |
| CCOc1ccc(C(C)=O)cc1CSc1nc(C)cc(C)n1 | -6.21 |
| Cc1ccc2nc(N(CCCN(C)C)C(=O)c3ccc(S(=O)(=O)N4CCc5ccccc5C4)cc3)sc2c1.Cl | -25.3 |
| O=[N+]([O-])c1ccccc1CSc1nnc2ccccn12 | -0.991 |
| Cc1ccc(-n2nc3c(=O)n(CCCC(=O)NCc4ccc(F)cc4)nc(C)c3c2C)cc1 | -76.5 |
| CCOc1ccc(CN(C)CCc2ccccn2)cc1.O=C(O)C(=O)O | -77.8 |
| CN(C1CCCC1)C1CCN(C(=O)CNC(=O)/C=C/c2cccc(C(F)(F)F)c2)CC1 | -62.6 |
| O=C(CSc1ccc(Cl)cc1)N1CCN(c2c(Cl)cccc2[N+](=O)[O-])CC1 | -17.2 |
| C=CCc1ccc(OCC(O)CN2CCc3ccccc3C2)c(OC)c1.Cl (centres unmarked) | -68.8 |

| SMILES | hERG current change (%, negative = inhibition) at 10uM [%] |
| --- | --- |
| COC/C=C/C1=CC2=CC(=O)C(C)(OC(=O)c3cnc4ccccc4n3)C(=O)C2=CN1c1ccc(OC)cc1 (centres unmarked) | -4.95 |
| COc1ccc(OC)c(CNC(=O)C(C)n2nc(C)c3c(C)n(-c4ccccc4)nc3c2=O)c1 (centres unmarked) | -7.41 |
| CCOC(=O)C1CCN(C(=O)COC(=O)C2CCN(S(=O)(=O)c3ccc(C)c(C)c3)CC2)CC1 | -3.24 |
| C=CCn1c(=O)c2c(nc3n2CC(C)CN3CCc2ccccc2)n(C)c1=O (centres unmarked) | -72 |
| O=C(O)CN(Cc1ccccc1)S(=O)(=O)c1ccc(F)cc1 | 2.09 |
| O=C(c1cc(-c2ccccc2)nc2ccccc12)N1CCOCC1 | 27.6 |
| CCC1(C(=O)OC)CCc2c(cc(OC)c3ccccc23)C1=O (centres unmarked) | 3.07 |
| O=S(=O)(NCCc1csc(-c2ccccc2)n1)c1cccnc1 | 8.48 |
| CN(CC(=O)Nc1cccc2ccccc12)C(=O)/C=C/c1cccs1 | -10.7 |
| CCOC(=O)c1cnc2ccc(OC)cc2c1Nc1ccc(N2CCN(C)CC2)cc1 | -18.2 |
| C#Cc1ccc([C@H]2C=C(C(=O)N3CCN(Cc4ccc5c(c4)OCO5)CC3)O[C@@H](OCc3ccc(CO)cc3)C2)cc1 | -7.23 |
| Cc1ccc(NC(=O)CN(C)S(=O)(=O)c2cccc3cccnc23)c(C)c1 | 4.3 |
| Nn1c(SCC(=O)Nc2ccc(F)cc2)nnc1-c1ccccn1 | -53.6 |
| Cc1ccc(-c2csc(NC(=O)CN3CCC(C(N)=O)CC3)n2)cc1 | 8.38 |
| Cc1cccn2c(=O)c3cc(S(=O)(=O)c4ccc(F)cc4)c(=N)n(Cc4ccco4)c3nc12 | -34.8 |
| COc1cc2c(cc1OC)C(c1ccccc1F)OC(=O)C2 (centres unmarked) | 6.96 |
| CC1CCN(Cc2c(C(=O)N/N=C/c3cc(Br)ccc3O)nnn2-c2nonc2N)CC1 | 19.9 |
| COc1ccc(CCNC(=O)NCCc2c[nH]c3ccccc23)cc1OC | -3.31 |
| CN(CC(=O)NCc1ccc(Cl)cc1)S(=O)(=O)c1cccc2nsnc12 | -52.5 |
| O=C(NNC(=O)c1cc(-c2ccco2)nc2ccccc12)c1ccccc1 | -3.05 |
| COc1cnc(-c2ccccn2)nc1N(C)c1ccccc1 | 14.2 |
| O=S(=O)(Nc1cccc(-c2cn3cccnc3n2)c1)c1ccc(Cl)cc1 | 16.4 |
